Drawing on PubChem BioAssay AID652245 (The Scripps Research Institute Molecular Screening Center, 2013), this text covers inhibition for three compounds.

About 920 (58%) of roughly 1,600 compounds were called active. The set was probably picked from earlier hits. Only a sample is shown. Values without a mark were called inactive.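 How the source made its calls: active means inhibition above the primary screen's cutoff, the mean inhibition of all screened compounds plus 3 SD (cut at about 13% in these data); inactive means the rest.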

Usually inhibition stands for the relative decrease from the control value, in per cent.

In the experiment the target is Galanin receptor type 3 (Homo sapiens) (UniProt O60755). Nature of the experiment: GalR3 antagonist hit confirmation, cell-based, fluorescence, triplicate (AID 652245).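 Further: 0% = forskolin plus galanin and 100% = forskolin alone with DMSO.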 The note with it: HEK293 GalR3 CNG cAMP biosensor, membrane potential fluorescence; at 3 µM; active compounds read high.
Chain of Galanin receptor type 3 (Homo sapiens) (O60755 1-299 limits assumed): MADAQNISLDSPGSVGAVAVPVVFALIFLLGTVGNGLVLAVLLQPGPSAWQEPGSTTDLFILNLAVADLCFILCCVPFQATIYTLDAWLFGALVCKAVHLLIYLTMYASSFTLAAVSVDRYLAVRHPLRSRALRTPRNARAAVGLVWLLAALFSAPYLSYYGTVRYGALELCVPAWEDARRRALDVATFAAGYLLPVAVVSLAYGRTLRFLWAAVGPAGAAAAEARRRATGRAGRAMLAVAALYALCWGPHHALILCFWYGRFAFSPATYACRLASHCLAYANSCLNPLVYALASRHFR
Take `CCCCCCCCCCCCn1ccc(=N)cc1`: the inhibition was 92.6% (active). Consider `COc1ccc(-n2c(-c3ccccc3)nc3ccccc3c2=O)cc1`, for which the inhibition was 7.55%. As for `COC(=O)C1=C(c2cc3ccccc3s2)C[C@@H]2CC[C@H]1N2C(=O)NCc1cccc2ccccc12`, the inhibition is -2.45%.
